The supplement of paper PMC10127200
Where a name gives a salt, the structure may show the parent alone.

What was measured:
Assay in all cases: Euclidean distance of Cell Painting phenotypic profile (signed KS, 77 features) to DMSO centroid (dimensionless distance); 5 or 10 uM (library dependent); higher = stronger phenotypic change vs DMSO (phenoactivity)
Details in all cases: 48 h
786-O = system: 786-O
Procedure, shortened: (§1)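 Five cancer lines, together with a healthy fibroblast line, received library compounds for 48 h at a library-dependent 10 or 5 uM and 0.1% DMSO final. Harmony then derived 77 features from confocal 20X images (9 fields/well) of the stained cells, scoring each as a signed Kolmogorov-Smirnov statistic against same-plate vehicle wells. After plate-position correction, correlation weighting and replicate averaging at the top dose, phenoactivity was taken as each profile's Euclidean distance to the median vehicle profile.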

A549 = system: A549
Procedure, shortened: as §1

DU145 = system: DU145
Procedure, shortened: as §1

FB = system: FB
Procedure, shortened: as §1

HEPG2 = system: HEPG2
Procedure, shortened: as §1

OVCAR4 = system: OVCAR4
Procedure, shortened: as §1

SMILES | Euclidean distance (786-O) | Euclidean distance (A549) | Euclidean distance (DU145) | Euclidean distance (FB) | Euclidean distance (HEPG2) | Euclidean distance (OVCAR4)
CCCOc1ccc2[nH]c(NC(=O)OC)nc2c1 [Oxibendazole] | 2.66 | 2.7 | 3.08 | 2.55 | 1.73 | 2.58
CCNC(=O)CCC/C=C\C[C@@H]1[C@@H](/C=C/[C@@H](O)CCc2ccccc2)[C@H](O)C[C@@H]1O [Bimatoprost] | 1.63 | 1.42 | 0.906 | 1.4 | 0.869 | 1.27
Nc1ccc(S(=O)(=O)NC(=O)c2ccccc2)cc1 [Sulfabenzamide] | 0.937 | 0.388 | 0.77 | 0.837 | 0.665 | 1.75
COC(=O)[C@@H]1[C@H]2C[C@H]3c4[nH]c5ccccc5c4CCN3C[C@@H]2CC[C@@H]1O [Yohimbine HCl] | 1.79 | 0.764 | 0.901 | 0.844 | 0.549 | 0.758
O=C(c1ccc(F)cc1)C1CCN(CCn2c(=O)[nH]c3ccccc3c2=O)CC1 [Ketanserin] | 1.44 | 0.68 | 0.898 | 0.767 | 0.883 | 1.08
O=C(O)[C@H](O)Cc1ccc(O)c(O)c1 [Danshensu] | 1.51 | 1.33 | 0.736 | 0.877 | 1.33 | 1.65
COc1ccc2cc1Oc1ccc(cc1)C[C@H]1c3c(cc4c(c3Oc3cc5c(cc3OC)CCN(C)[C@@H]5C2)OCO4)CCN1C [Cepharanthine] | 4.22 | 4.24 | 3.62 | 4.8 | 3.63 | 3.87
CCc1c(O)cc(O)c(C(=O)c2ccc(OCCN3CCOCC3)c(OC)c2)c1CC(=O)N(CCOC)CCOC | 2.14 | 3.28 | 2.34 | 3.63 | 2.39 | 3.18
O=C1CN(/N=C/c2ccc([N+](=O)[O-])o2)C(=O)N1 [Nitrofurantoin] | 1.11 | 0.86 | 1.02 | 0.744 | 0.699 | 0.831
CO[C@H]1C(=O)[C@]2(C)[C@@H](OC)C[C@H]3OC[C@@]3(OC(C)=O)[C@H]2[C@H](OC(=O)c2ccccc2)[C@]2(O)C[C@H](OC(=O)[C@H](O)[C@@H](NC(=O)OC(C)(C)C)c3ccccc3)C(C)=C1C2(C)C [Cabazitaxel] | 3.68 | 3.16 | 3.88 | 2.6 | 1.97 | 2.5
CC(C)(CCCCCC(O)CCCCCC(C)(C)C(=O)O)C(=O)O | 0.76 | 0.809 | 0.925 | 0.851 | 0.375 | 1.06
Fc1ccc([C@@H]2CCNC[C@H]2COc2ccc3c(c2)OCO3)cc1 [Paroxetine mesylate] | 1.64 | 1.28 | 1.89 | 1.62 | 2.59 | 1.52
Cc1cccc(C)c1OCC(C)N (centres undefined) [Mexiletine HCl] | 0.988 | 0.742 | 0.639 | 1.07 | 0.966 | 0.836
C=CCc1ccc(O)c(-c2ccc(O)c(CC=C)c2)c1 [Honokiol] | 0.998 | 0.732 | 1.22 | 1.46 | 1.39 | 1.18
Cc1ccccc1N1CCN(CCc2nnc3n2CCCC3)CC1 [Dapiprazole Hydrochloride] | 1.23 | 0.715 | 0.81 | 0.786 | 1.09 | 1.17
NCCOB(c1ccccc1)c1ccccc1 [2-Aminoethyl Diphenylborinate (2-APB)] | 1.61 | 0.835 | 1 | 0.968 | 0.822 | 1.13
CCOCc1nc2c(N)nc3ccccc3c2n1CC(C)(C)O [Resiquimod] | 1.35 | 1.05 | 1.47 | 0.954 | 0.587 | 1.19
CO/N=C(\C(=O)N[C@@H]1C(=O)N2C(C(=O)O)=C(COC(C)=O)CS[C@H]12)c1csc(N)n1 [Cefotaxime] | 1.26 | 0.798 | 0.573 | 0.69 | 0.777 | 0.905
Nc1nc(OCc2cc(Br)cs2)c2[nH]cnc2n1 [Lomeguatrib] | 1.07 | 1.13 | 1.15 | 1.29 | 0.861 | 1.04
CNCCCN1c2ccccc2CCc2ccccc21 [Desipramine Hydrochloride] | 0.817 | 1.07 | 1.11 | 1.73 | 1.43 | 1.25

SMILES | Euclidean distance (786-O) | Euclidean distance (A549) | Euclidean distance (DU145) | Euclidean distance (FB) | Euclidean distance (HEPG2) | Euclidean distance (OVCAR4)
COc1ccc(CC(C)(C)NC[C@H](O)c2cc(O)cc3c2OCC(=O)N3)cc1 [Olodaterol hydrochloride] | 1.07 | 0.364 | 1.21 | 1.12 | 0.379 | 1.1
CC(C)[C@@H](C)/C=C/[C@@H](C)[C@H]1CC[C@H]2C3=CC=C4C[C@@H](O)CC[C@]4(C)[C@H]3CC[C@]12C [Ergosterol] | 1.2 | 1.36 | 1.1 | 0.707 | 0.946 | 1.17
CNS(=O)(=O)Cc1ccc2[nH]cc(CCN(C)C)c2c1 [Sumatriptan Succinate] | 1.54 | 1.49 | 0.753 | 1.35 | 0.966 | 1.66
Cn1c(Nc2ccc(C(F)(F)F)cc2)nc2cc(Oc3ccnc(-c4ncc(C(F)(F)F)[nH]4)c3)ccc21 | 1.98 | 1.97 | 1.46 | 3.86 | 1.24 | 1.5
C[C@]1(Cn2ccnn2)[C@H](C(=O)O)N2C(=O)C[C@H]2S1(=O)=O [Tazobactam] | 0.708 | 0.639 | 0.78 | 0.984 | 0.41 | 0.673
CN(C)c1cccc(-c2c3c(=O)n(-c4ccccc4Cl)[nH]c3cc(=O)n2C)c1 | 1.01 | 1.99 | 1.08 | 0.844 | 0.852 | 1.39
NCCCC[C@H](N[C@@H](CCc1ccccc1)C(=O)O)C(=O)N1CCC[C@H]1C(=O)O [Lisinopril dihydrate] | 1.2 | 0.621 | 0.821 | 0.86 | 0.746 | 1.51
O=C(CCCCCCC(=O)Nc1ccccc1)NO [Vorinostat (SAHA. MK0683)] | 3.44 | 2.96 | 3.15 | 3.77 | 3.15 | 2.85
Nc1ccn([C@@H]2CS[C@H](CO)O2)c(=O)n1 [Lamivudine] | 0.725 | 0.508 | 0.589 | 1 | 1.07 | 0.623
CCCC1O[C@@H]2C[C@H]3[C@@H]4CCC5=CC(=O)C=C[C@]5(C)[C@H]4[C@@H](O)C[C@]3(C)[C@]2(C(=O)CO)O1 (some centres undefined) [Budesonide] | 3.14 | 1.89 | 2.06 | 3.49 | 2.09 | 2.47
O=C(C=Cc1ccccc1)NC(NC(=S)Nc1ccc(Cl)cc1)C(Cl)(Cl)Cl (centres undefined) | 1.51 | 2.16 | 1.33 | 1.53 | 2.23 | 1.08
O=c1cc(-c2ccc(O)c(O)c2)oc2cc(O)cc(O)c12 [Luteolin] | 1.39 | 1.21 | 2.73 | 1.9 | 1.36 | 1.27
CN1CCN(C2CCN(C(=O)Nc3cc(Oc4ccc(NC(=O)C5(C(=O)Nc6ccc(F)cc6)CC5)c(F)c4)ccn3)CC2)CC1 [Golvatinib (E7050)] | 1.08 | 1.47 | 1.32 | 3.36 | 3.28 | 1.45
NC(=O)c1cnccn1 [Pyrazinamide] | 1.07 | 1.35 | 0.786 | 1.14 | 1.95 | 1.13
COC(=O)Nc1nc2cc(C(=O)c3ccccc3)ccc2[nH]1 [Mebendazole] | 3.02 | 3.03 | 3.69 | 2.58 | 3 | 2.7
CC(C)(OCc1nn(Cc2ccccc2)c2ccccc12)C(=O)O [Bindarit] | 0.377 | 0.614 | 0.791 | 0.934 | 0.939 | 0.825
CCc1c2c(nc3ccc(O)cc13)-c1cc3c(c(=O)n1C2)COC(=O)[C@]3(O)CC | 4.4 | 4.38 | 3.48 | 4.61 | 3.55 | 3.46
OCCN1C[C@H](O)[C@@H](O)[C@H](O)[C@H]1CO [Miglitol] | 1.4 | 0.649 | 1.16 | 0.979 | 0.675 | 1.27
NCCCCC(NC(=O)C1CCCN1C(=O)C1CSSCC(N)C(=O)NC(Cc2ccc(O)cc2)C(=O)NC(Cc2ccccc2)C(=O)NC(CCC(N)=O)C(=O)NC(CC(N)=O)C(=O)N1)C(=O)NCC(N)=O (centres undefined) [Lypressin Acetate] | 1.39 | 0.851 | 1.08 | 1.11 | 0.477 | 1.48
